# Reference: article PMC5540273 (PLoS ONE, 2017)
# System: DYRK1A
# Settings: concentration: 1 μM, replicates: in singlicate; n = 1
# 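Also: KINOMEscan kinase panel screen.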
row,SMILES,%Inh [%]
1,c1ccc(-c2ccc3c(-c4ccnc(Nc5ccc6c(c5)OCCO6)n4)cnn3n2)cc1 [GW818941],8
2,CCCc1ccc(S(=O)(=O)NC2CCN(c3ccnc(Nc4ccc(OC)cc4)n3)C2)cc1 (centres unmarked) [GSK1379737],19
3,Clc1cccc(-c2nc(Nc3ccncc3)c3ccccc3n2)c1 [GW873004],12
4,Cc1ccc(O)cc1Nc1cc(C(F)(F)F)nc2ccc(-c3ccncc3)cc12 [GW630823],0
5,COc1cc2ncnc(Nc3ccc(OCc4ccccc4Br)c(Cl)c3)c2cc1OC.Cl [GI261590],10
6,Clc1ccc(-c2cc(-c3c[nH]nc3-c3ccccn3)ccn2)cc1 [GW681251],11
7,CC(C)(C)OC(=O)NC1CCCN(c2cc(-c3ccc4c(N)n[nH]c4c3)nc(N)n2)C1 (centres unmarked) [GSK2286096],14
8,Cc1cccc(-c2nc(Nc3ccc4[nH]nnc4c3)c3ccccc3n2)n1 [GW867587],0
9,O=C(Nc1ccccc1)Nc1ccc(Oc2ccc3nccn3n2)cc1,0
10,CNc1nccc(-c2c(-c3ccc(F)cc3)ncn2CCCN2CCOCC2)n1 [SB-222516],6
11,Fc1cccc(COc2ccc(Nc3ncnc4sc(-c5ccc[nH]5)cc34)cc2Cl)c1 [GW707818],0
12,O=C(Nc1ccccc1F)NC1CCN(c2ccnc(Nc3ccc(F)cc3)n2)C1 (centres unmarked) [GSK1379722],19
13,Cl.Cl.c1ccc(-c2cc3ccncc3cc2OC2CCNCC2)cc1 [GSK1122999],13
14,Fc1cccc(COc2ccc(Nc3ncnc4cc[nH]c34)cc2Cl)c1,8
15,COC(=O)c1cccc(NC(=O)NCCNc2ccnc(Nc3ccc(F)cc3)n2)c1 [GSK1379883],0
16,CN1c2ccc(-c3ccc(C(=O)NCCO)cc3)cc2-c2[nH]ncc2S1(=O)=O,47
17,CC(C)(C)c1ccc(-n2cnc3c(N)ncnc32)cc1 [SKF-97263],15
18,Nc1nc(-c2cccnc2)c(-c2ccnc3ccccc23)s1 [GW684083],20

row,SMILES,%Inh [%]
1,CSc1ccc(NC2=C(c3ccccc3Cl)C(=O)NC2=O)cc1 [SB-342411],67
2,Cc1ccc(C)c(NC(=O)NCCNc2ccnc(Nc3ccc(F)cc3)n2)c1 [GSK1379878],0
3,COc1ccc(-c2oc3ncnc(N)c3c2-c2ccc(OC)cc2)cc1 [SB-589132],15
4,Cl.Cn1ccc(-c2cccc(Nc3ccnc4cc(-c5nccs5)ccc34)c2)n1 [GW525701],12
5,Cn1cc(-c2ccc3c(c2)CCN3C(=O)Cc2cccc(C(F)(F)F)c2)c2c(N)ncnc21 [GSK2606414],16
6,FC(F)(F)c1cc(Nc2nccc(-c3c(-c4ccc(Cl)cc4)nn4ncccc34)n2)ccc1Cl [GW829351],0
7,O=C(CCO)NCCn1ccc2ncnc(Nc3ccc(Oc4cccc(C(F)(F)F)c4)c(Cl)c3)c21,0
8,COc1ccc(NC(=O)Nc2ccc(C)c(-c3ccc(C(=O)Nc4ccncc4)cc3)c2)cc1 [GSK1398475],2
9,CSc1nn2c(=O)cc(N3CCOCC3)nc2n1Cc1cccc(Cl)c1Cl [GSK2347225],19
10,CS(=O)(=O)CCNCc1nc(-c2ccc3ncnc(Nc4ccc(OCc5cccc(F)c5)c(Cl)c4)c3c2)cs1.Cl [GW583340],12
11,Nc1nc(-c2ccc3c(N)n[nH]c3c2)cc(N2CCC[C@@H](C(=O)Nc3ccccc3)C2)n1.O=C(O)C(F)(F)F.O=C(O)C(F)(F)F [GSK2288359],0
12,C[C@H]1CC[C@@H](C(=O)Nc2ccccc2)CN1c1cc(-c2ccc3c(N)n[nH]c3c2)nc(N)n1 [GSK2283293],17
13,CN1CCC(n2cnc(-c3ccc(F)cc3)c2-c2ccnc(NC3CCNCC3)n2)CC1 [SB-229482],0
14,COc1ccc(-c2nc3n(c2-c2ccncc2)CCC3)cc1 [SKF-104493],0
15,Cc1cc(N2CCC(NS(=O)(=O)c3ccc(F)cc3)CC2)nc(Nc2cccc(C#N)c2)n1.O=C(O)C(F)(F)F [GSK1653537],32
16,CCc1nc(-c2cccc(N(C)S(=O)(=O)c3ccccc3)c2)c(-c2ccnc(Nc3ccc(N4CCN(C(C)=O)CC4)nc3)n2)s1 [GSK1645895],0
17,Nc1n[nH]c2nnc(-c3ccccc3)cc12 [SB-517389],72
18,CCC(CC)(CC)n1cnc2c(N)ncnc21 [SKF-97620],0

# System: DYRK1B
# Settings: concentration: 1 μM, replicates: in singlicate; n = 1
row,SMILES,%Inh [%]
1,c1ccc(-c2ccc3c(-c4ccnc(Nc5ccc6c(c5)OCCO6)n4)cnn3n2)cc1 [GW818941],16
2,CCCc1ccc(S(=O)(=O)NC2CCN(c3ccnc(Nc4ccc(OC)cc4)n3)C2)cc1 (centres unmarked) [GSK1379737],8
3,Clc1cccc(-c2nc(Nc3ccncc3)c3ccccc3n2)c1 [GW873004],57
4,Cc1ccc(O)cc1Nc1cc(C(F)(F)F)nc2ccc(-c3ccncc3)cc12 [GW630823],7
5,COc1cc2ncnc(Nc3ccc(OCc4ccccc4Br)c(Cl)c3)c2cc1OC.Cl [GI261590],0
6,Clc1ccc(-c2cc(-c3c[nH]nc3-c3ccccn3)ccn2)cc1 [GW681251],0
7,CC(C)(C)OC(=O)NC1CCCN(c2cc(-c3ccc4c(N)n[nH]c4c3)nc(N)n2)C1 (centres unmarked) [GSK2286096],100
8,Cc1cccc(-c2nc(Nc3ccc4[nH]nnc4c3)c3ccccc3n2)n1 [GW867587],0
9,O=C(Nc1ccccc1)Nc1ccc(Oc2ccc3nccn3n2)cc1,30
10,CNc1nccc(-c2c(-c3ccc(F)cc3)ncn2CCCN2CCOCC2)n1 [SB-222516],48
11,Fc1cccc(COc2ccc(Nc3ncnc4sc(-c5ccc[nH]5)cc34)cc2Cl)c1 [GW707818],38
12,O=C(Nc1ccccc1F)NC1CCN(c2ccnc(Nc3ccc(F)cc3)n2)C1 (centres unmarked) [GSK1379722],22
13,Cl.Cl.c1ccc(-c2cc3ccncc3cc2OC2CCNCC2)cc1 [GSK1122999],15
14,Fc1cccc(COc2ccc(Nc3ncnc4cc[nH]c34)cc2Cl)c1,25
15,COC(=O)c1cccc(NC(=O)NCCNc2ccnc(Nc3ccc(F)cc3)n2)c1 [GSK1379883],14
16,CN1c2ccc(-c3ccc(C(=O)NCCO)cc3)cc2-c2[nH]ncc2S1(=O)=O,49
17,CC(C)(C)c1ccc(-n2cnc3c(N)ncnc32)cc1 [SKF-97263],21
18,Nc1nc(-c2cccnc2)c(-c2ccnc3ccccc23)s1 [GW684083],0

row,SMILES,%Inh [%]
1,CSc1ccc(NC2=C(c3ccccc3Cl)C(=O)NC2=O)cc1 [SB-342411],78
2,Cc1ccc(C)c(NC(=O)NCCNc2ccnc(Nc3ccc(F)cc3)n2)c1 [GSK1379878],1
3,COc1ccc(-c2oc3ncnc(N)c3c2-c2ccc(OC)cc2)cc1 [SB-589132],0
4,Cl.Cn1ccc(-c2cccc(Nc3ccnc4cc(-c5nccs5)ccc34)c2)n1 [GW525701],16
5,Cn1cc(-c2ccc3c(c2)CCN3C(=O)Cc2cccc(C(F)(F)F)c2)c2c(N)ncnc21 [GSK2606414],0
6,FC(F)(F)c1cc(Nc2nccc(-c3c(-c4ccc(Cl)cc4)nn4ncccc34)n2)ccc1Cl [GW829351],0
7,O=C(CCO)NCCn1ccc2ncnc(Nc3ccc(Oc4cccc(C(F)(F)F)c4)c(Cl)c3)c21,12
8,COc1ccc(NC(=O)Nc2ccc(C)c(-c3ccc(C(=O)Nc4ccncc4)cc3)c2)cc1 [GSK1398475],0
9,CSc1nn2c(=O)cc(N3CCOCC3)nc2n1Cc1cccc(Cl)c1Cl [GSK2347225],23
10,CS(=O)(=O)CCNCc1nc(-c2ccc3ncnc(Nc4ccc(OCc5cccc(F)c5)c(Cl)c4)c3c2)cs1.Cl [GW583340],20
11,Nc1nc(-c2ccc3c(N)n[nH]c3c2)cc(N2CCC[C@@H](C(=O)Nc3ccccc3)C2)n1.O=C(O)C(F)(F)F.O=C(O)C(F)(F)F [GSK2288359],14
12,C[C@H]1CC[C@@H](C(=O)Nc2ccccc2)CN1c1cc(-c2ccc3c(N)n[nH]c3c2)nc(N)n1 [GSK2283293],0
13,CN1CCC(n2cnc(-c3ccc(F)cc3)c2-c2ccnc(NC3CCNCC3)n2)CC1 [SB-229482],23
14,Cc1cc(N2CCC(NS(=O)(=O)c3ccc(F)cc3)CC2)nc(Nc2cccc(C#N)c2)n1.O=C(O)C(F)(F)F [GSK1653537],97.7
15,CCc1nc(-c2cccc(N(C)S(=O)(=O)c3ccccc3)c2)c(-c2ccnc(Nc3ccc(N4CCN(C(C)=O)CC4)nc3)n2)s1 [GSK1645895],0
16,Nc1n[nH]c2nnc(-c3ccccc3)cc12 [SB-517389],92.4
17,CCC(CC)(CC)n1cnc2c(N)ncnc21 [SKF-97620],0
